The values that follow come from PubChem BioAssay (NCATS).

Unmarked numbers belong to inactive results. Records with an inconclusive call do not appear. Active and inactive are the calls of the source. Unless noted, calls follow the shape of the dose curve; as a rule, active = well fitted curve in either direction with a large enough effect (not every such curve was filed as active); inconclusive = small, poorly fitted or top-dose-only effect, or another doubt; inactive = flat fitted curve, though single readings scatter. Some results are limits rather than exact numbers.

Experiment [1] addresses Lysosomal acid glucosylceramidase (Homo sapiens) (UniProt P04062). Nature of the experiment: Glucocerebrosidase-p2 (AID 348; in the data active = potency below about 10 µM; also: potency is read from the fitted curve at half-maximal effect). To be noted: purified GBA, blue fluorogenic substrate, 40 min. The method, boiled down: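 Compounds titrated from 0.6 nM upwards against 0.2 nM enzyme in pH 5.9 citric acid/KH2PO4, taurocholate, tween-20; blue fluorogenic substrate 80 uM, 40 min room temperature, stopped and read Ex 365/Em 440 for AC50.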

Experiment [2] can be described thus: AP1 Signaling Pathway (AID 357).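 Also: ME-180 reporter cells stimulated with EGF at its EC50 level; % is scaled to controls: 0 for no effect and ±100 for the full control effect.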 To be noted: ME-180 AP-1-bla reporter, EGF-induced, beta-lactamase ratio, 5 h; at 7.69 µM (top of the series) unless noted. The method, boiled down:
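Beta-lactamase reporter under AP-1 response element, ME-180 background. Stimulus: EC50 EGF. Compound exposure 5 h, 37 °C. Detection: CCF4, 2.5 h RT, 460/530 nm. Values: AC50 from titration.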

The nature of experiment [3]: NFAT Signaling Pathway (AID 444).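 Also: carbachol stimulus at about its EC50 of 1 µM final; % is scaled to controls: 0 for no effect and ±100 for the full control effect.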 To be noted: Jurkat NFAT-bla M1, carbachol, beta-lactamase ratio, 5 h; at 7.69 µM (top of the series) unless noted. A digest of the protocol: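 Jurkat cells carrying an NFAT-driven β-lactamase reporter and co-transfected muscarinic M1 receptor were treated with compound plus carbachol (1 uM final, an EC50 level) for 5 h at 37 °C. CCF4 loading followed for 1 h at RT; 460/530 nm ratio gave %activity.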

The nature of experiment [4]: Stat Signaling Pathway (AID 446).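 Also: ME-180 cervical cancer cells given 40 pM IL-6 alongside compound; SIE-controlled beta-lactamase reporter measured as 460/530 nm FRET emission ratio; % is scaled to controls: 0 for no effect and ±100 for the full control effect.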 Particulars: ME-180 (cervical carcinoma) SIE beta-lactamase reporter, IL-6 stimulated, 5 h; at 7.69 µM (top of the series) unless noted. The method, boiled down:
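ME-180 cells carrying a SIE-driven beta-lactamase reporter are stimulated with 40 pM IL-6 for 5 h at 37C in the presence of compound. The 460/530 nm FRET substrate ratio is read after 2.5 h at RT. Data are normalised to 300 pM IL-6 and to 125 nM JAK inhibitor controls.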

The target in experiment [5] is Glucocorticoid receptor (Homo sapiens) (UniProt P04150). Nature of the experiment: GR-EFC Redistribution (AID 451; calls by dose curve; also: potency is read from the fitted curve at half-maximal effect). To be noted: CHO-K1 GR-EFC translocation, beta-gal luminescence, 2 h. A digest of the protocol:
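CHO-K1 cells stably expressing nuclear-localized β-gal enzyme acceptor and GR fused C-terminally to the enzyme donor fragment; ligand-driven nuclear translocation restores β-gal by complementation. Compounds titrated up to 46 uM final, 2 h at 37 °C; luminescence read.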

In experiment [6] the target is Mitogen-activated protein kinase 10 (Mus musculus) (UniProt Q61831). Kind of experiment: JNK3 AlphaScreen Assay (AID 530).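 Also: kinase came from lysate of stimulated human HepG2 cells; signal reports phosphorylation of biotinylated GST-cJun 1-79 at Ser73 with 10 µM ATP; % is scaled to controls: 0 for no effect and ±100 for the full control effect.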 To be noted: JNK3 lysate, c-Jun phosphorylation; series mostly up to 57.1 µM. The method, boiled down:
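Inhibitors reduce antibody binding to phosphorylated biotin-cJun, lowering AlphaScreen luminescence. Lysates from HepG2 cells pre-activated by IL-1beta plus TNF-alpha supplied JNK3; compounds were titrated.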
A general note: In Alpha technology, singlet oxygen from a donor bead excites a nearby acceptor bead.

In experiment [7] the target is 3',5'-cyclic-AMP phosphodiesterase 4B (Homo sapiens) (UniProt Q07343). Nature of the experiment: qHTS Assay for Inhibitors of PDE-IV (AID 607; active = well fitted activation curve with a large enough effect in the main read-out, with a control signal flat, not every such curve was filed as active; also: % of control where 0% means no effect). To be noted: HEK293 ACTOne CNG channel cells, membrane potential fluorescence; series mostly up to 22.9 µM. A digest of the protocol: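 HEK293 ACTOne cells with CNG channel (1000/well), endogenous PDE4; membrane potential dye, compounds up to 22.9 uM final. Fluorescence Ex 535/Em 590; RO 20-1724 (100 uM final) as reference.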

The nature of experiment [8]: Primary qHTS for small molecule stabilizers of the endoplasmic reticulum resident proteome: Secreted ER Calcium Modulated Protein (SERCaMP) assay (AID 1508630; active = well fitted curve in the direction sought with a large enough effect; an effect the other way counts as inactive or inconclusive; also: % is scaled to controls: 0 for no effect and ±100 for the full control effect). To be noted: SH-SY5Y GLuc-SERCaMP (Gaussia luciferase released on ER calcium loss) secretion, thapsigargin, luminescence; series mostly up to 38.4 µM. The method, boiled down: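 GLuc-SERCaMP-expressing SH-SY5Y cells, pretreated 16 h with compound, are challenged with thapsigargin to empty ER calcium stores; after 4 h, coelenterazine is added directly to the medium and luminescence is imaged.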

Experiment [9] deals with Cytochrome P450 2C9 (Homo sapiens) (UniProt P11712). Kind of experiment: qHTS Assay for Inhibitors and Substrates of Cytochrome P450 2C9 (AID 883; active = well fitted curve in the direction sought with a large enough effect; an effect the other way counts as inactive or inconclusive; also: potency is read from the fitted curve at half-maximal effect; nearly all actives have a fitted effect of over 60% in size). Particulars: recombinant CYP2C9, luciferin-H luminescence, 60 min; series mostly up to 57.1 µM. The method, boiled down:
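A luminogenic readout tracked human CYP2C9 (10nM) converting deoxyluciferin (100uM, at KM) in 25mM KPO4 during 60 min at 37C with regenerated NADPH. Values normalized to 57uM sulphaphenazole as complete inhibition.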
(In general: In qHTS, concentration-response curves come from the screen itself.)

For experiment [10], the target named is Cytochrome P450 3A4 (Homo sapiens) (UniProt P08684). Kind of experiment: qHTS Assay for Inhibitors and Substrates of Cytochrome P450 3A4 (AID 884; active = well fitted curve in the direction sought with a large enough effect; an effect the other way counts as inactive or inconclusive; also: potency is read from the fitted curve at half-maximal effect; nearly all actives have a fitted effect of over 50% in size). To be noted: recombinant CYP3A4, Luciferin-PPXE luminescence; series mostly up to 57.1 µM. The method, boiled down: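 20 nM human CYP3A4 with 25 uM Luciferin-PPXE (at KM) in 200 mM KPO4, preincubated 10 min with compound; NADPH regeneration started a 60 min RT reaction. Luciferin detected by luminescence, normalized to 57 uM ketoconazole as full inhibition.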

For experiment [11] the target is unchanged. Kind of experiment: qHTS Assay for Activators of Cytochrome P450 3A4 (AID 885; active = well fitted curve in the direction sought with a large enough effect; an effect the other way counts as inactive or inconclusive; also: nearly all actives have a fitted effect of over 65% in size). Particulars: recombinant CYP3A4, Luciferin-PPXE luminescence, 60 min; series mostly up to 57.1 µM. The method, boiled down: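 Human CYP3A4 (20 nM) with Luciferin-PPXE at 25 uM (its KM) in 200 mM KPO4; 10 min compound preincubation, then NADPH regeneration and 60 min reaction at RT. Luciferin read by luminescence; normalized to 57 uM ketoconazole full inhibition.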

The target in experiment [12] is Cytochrome P450 2C19 (Homo sapiens) (UniProt P33261). Kind of experiment: qHTS Assay for Inhibitors and Substrates of Cytochrome P450 2C19 (AID 899; active = well fitted curve in the direction sought with a large enough effect; an effect the other way counts as inactive or inconclusive; also: potency is read from the fitted curve at half-maximal effect; nearly all actives have a fitted effect of over 60% in size). Particulars: recombinant CYP2C19, luciferin-H EGE luminescence; series mostly up to 57.1 µM. A digest of the protocol: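 NADPH-dependent conversion of Luciferin-H EGE (10uM, at KM) by 5nM enzyme in 50mM KPO4, 60 min at 37C following 10 min compound preincubation. Stopped with luciferin detection buffer; luminescence read after 20 min.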
Cytochrome P450 2C19 (Homo sapiens), sequence (P33261 whole entry, looked up): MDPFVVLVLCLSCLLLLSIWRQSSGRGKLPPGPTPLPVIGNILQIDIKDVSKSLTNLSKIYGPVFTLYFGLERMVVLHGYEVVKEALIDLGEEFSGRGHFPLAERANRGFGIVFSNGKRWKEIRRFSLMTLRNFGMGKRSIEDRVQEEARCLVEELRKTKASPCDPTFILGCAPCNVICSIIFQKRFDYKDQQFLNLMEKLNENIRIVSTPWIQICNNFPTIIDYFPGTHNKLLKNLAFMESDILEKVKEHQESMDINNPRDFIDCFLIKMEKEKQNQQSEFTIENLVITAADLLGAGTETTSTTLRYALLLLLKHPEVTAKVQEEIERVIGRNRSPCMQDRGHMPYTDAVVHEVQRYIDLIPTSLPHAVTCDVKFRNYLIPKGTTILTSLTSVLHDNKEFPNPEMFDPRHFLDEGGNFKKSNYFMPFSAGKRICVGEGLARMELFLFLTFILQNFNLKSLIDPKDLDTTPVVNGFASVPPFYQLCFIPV

3',5'-cyclic-AMP phosphodiesterase 4B (Homo sapiens), sequence (Q07343 whole entry, looked up): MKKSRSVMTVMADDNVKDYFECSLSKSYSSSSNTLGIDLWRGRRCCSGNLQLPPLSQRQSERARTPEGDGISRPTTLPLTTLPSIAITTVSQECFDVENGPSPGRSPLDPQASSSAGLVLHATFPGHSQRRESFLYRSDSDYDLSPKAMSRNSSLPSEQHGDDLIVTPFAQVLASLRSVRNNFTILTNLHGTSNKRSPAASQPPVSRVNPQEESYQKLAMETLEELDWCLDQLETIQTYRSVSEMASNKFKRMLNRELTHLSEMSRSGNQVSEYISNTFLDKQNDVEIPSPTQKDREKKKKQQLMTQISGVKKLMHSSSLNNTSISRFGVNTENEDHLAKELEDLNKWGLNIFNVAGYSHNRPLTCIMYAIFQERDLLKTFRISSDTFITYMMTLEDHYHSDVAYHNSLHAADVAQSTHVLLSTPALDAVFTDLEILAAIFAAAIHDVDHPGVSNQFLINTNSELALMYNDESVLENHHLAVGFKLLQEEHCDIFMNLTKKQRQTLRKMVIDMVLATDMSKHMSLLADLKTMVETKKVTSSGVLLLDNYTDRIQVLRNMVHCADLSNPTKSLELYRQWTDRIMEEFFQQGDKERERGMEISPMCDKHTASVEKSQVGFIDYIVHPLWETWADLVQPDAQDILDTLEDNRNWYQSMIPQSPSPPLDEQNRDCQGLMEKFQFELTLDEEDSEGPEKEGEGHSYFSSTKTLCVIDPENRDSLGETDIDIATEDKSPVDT
Glucocorticoid receptor (Homo sapiens), sequence (P04150 whole entry, looked up, the tested form may be a part): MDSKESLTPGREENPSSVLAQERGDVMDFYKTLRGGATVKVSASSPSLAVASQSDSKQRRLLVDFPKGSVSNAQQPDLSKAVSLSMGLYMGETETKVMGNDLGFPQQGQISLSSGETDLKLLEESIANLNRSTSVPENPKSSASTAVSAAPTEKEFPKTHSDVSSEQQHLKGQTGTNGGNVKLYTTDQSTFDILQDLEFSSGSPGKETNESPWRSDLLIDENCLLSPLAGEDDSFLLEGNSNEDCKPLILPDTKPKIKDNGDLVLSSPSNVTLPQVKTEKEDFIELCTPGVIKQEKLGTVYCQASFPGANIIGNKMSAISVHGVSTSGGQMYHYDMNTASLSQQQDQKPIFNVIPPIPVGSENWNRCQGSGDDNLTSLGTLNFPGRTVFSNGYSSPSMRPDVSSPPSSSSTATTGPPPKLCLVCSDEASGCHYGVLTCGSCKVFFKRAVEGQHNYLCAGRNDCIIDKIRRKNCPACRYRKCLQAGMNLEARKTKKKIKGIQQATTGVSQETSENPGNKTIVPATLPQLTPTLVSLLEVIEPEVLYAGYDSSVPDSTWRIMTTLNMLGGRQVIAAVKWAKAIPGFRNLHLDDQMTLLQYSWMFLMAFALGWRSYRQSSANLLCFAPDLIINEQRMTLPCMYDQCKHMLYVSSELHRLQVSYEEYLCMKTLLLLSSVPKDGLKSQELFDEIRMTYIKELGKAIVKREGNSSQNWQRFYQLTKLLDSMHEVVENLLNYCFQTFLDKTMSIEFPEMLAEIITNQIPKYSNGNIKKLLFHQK
Lysosomal acid glucosylceramidase (Homo sapiens), sequence (P04062 whole entry, looked up): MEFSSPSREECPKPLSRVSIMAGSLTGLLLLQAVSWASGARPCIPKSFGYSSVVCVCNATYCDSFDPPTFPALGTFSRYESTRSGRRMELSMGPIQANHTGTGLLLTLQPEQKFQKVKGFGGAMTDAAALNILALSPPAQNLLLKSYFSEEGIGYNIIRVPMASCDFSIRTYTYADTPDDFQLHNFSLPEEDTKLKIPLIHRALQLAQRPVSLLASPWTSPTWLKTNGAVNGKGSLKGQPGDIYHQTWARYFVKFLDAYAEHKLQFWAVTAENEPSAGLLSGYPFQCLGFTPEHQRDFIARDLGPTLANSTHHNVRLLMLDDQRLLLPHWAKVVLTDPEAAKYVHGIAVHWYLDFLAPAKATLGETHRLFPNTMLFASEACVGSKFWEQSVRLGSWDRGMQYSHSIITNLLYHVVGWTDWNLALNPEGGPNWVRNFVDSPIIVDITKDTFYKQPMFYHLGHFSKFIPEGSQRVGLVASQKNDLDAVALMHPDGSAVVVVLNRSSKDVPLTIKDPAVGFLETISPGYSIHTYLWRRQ
Cytochrome P450 3A4 (Homo sapiens), sequence (P08684 whole entry, looked up): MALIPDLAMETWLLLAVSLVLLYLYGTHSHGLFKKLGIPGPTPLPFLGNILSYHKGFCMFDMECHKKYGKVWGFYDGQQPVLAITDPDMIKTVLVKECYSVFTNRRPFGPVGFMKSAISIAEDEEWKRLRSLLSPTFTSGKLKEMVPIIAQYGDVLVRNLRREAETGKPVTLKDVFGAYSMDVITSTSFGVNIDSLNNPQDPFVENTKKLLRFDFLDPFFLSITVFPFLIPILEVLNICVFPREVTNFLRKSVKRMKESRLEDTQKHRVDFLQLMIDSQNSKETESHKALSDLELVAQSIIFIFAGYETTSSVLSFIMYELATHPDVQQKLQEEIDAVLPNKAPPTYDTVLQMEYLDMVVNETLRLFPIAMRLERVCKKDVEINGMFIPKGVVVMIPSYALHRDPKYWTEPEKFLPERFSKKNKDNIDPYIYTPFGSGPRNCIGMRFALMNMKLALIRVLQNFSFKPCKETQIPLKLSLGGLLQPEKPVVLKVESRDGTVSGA
Cytochrome P450 2C9 (Homo sapiens), sequence (P11712 whole entry, looked up): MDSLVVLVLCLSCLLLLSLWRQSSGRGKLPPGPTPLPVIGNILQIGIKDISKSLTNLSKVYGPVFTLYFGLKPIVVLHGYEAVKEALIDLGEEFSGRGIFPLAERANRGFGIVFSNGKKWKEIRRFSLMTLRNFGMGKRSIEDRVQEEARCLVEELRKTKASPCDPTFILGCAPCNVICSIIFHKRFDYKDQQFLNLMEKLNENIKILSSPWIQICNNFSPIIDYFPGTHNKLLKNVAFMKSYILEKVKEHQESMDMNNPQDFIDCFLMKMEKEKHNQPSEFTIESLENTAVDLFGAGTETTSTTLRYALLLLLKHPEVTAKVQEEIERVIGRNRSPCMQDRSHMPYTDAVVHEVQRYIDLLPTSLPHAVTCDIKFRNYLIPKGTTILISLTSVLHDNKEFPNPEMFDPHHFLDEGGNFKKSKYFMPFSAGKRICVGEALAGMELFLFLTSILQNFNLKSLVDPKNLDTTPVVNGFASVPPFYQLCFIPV

For `COc1ccc(C(=O)N2CCC3(CCCN(c4ccccn4)C3)CC2)cc1`, the Potency is greater than 11.4 µM in experiment [1] and greater than 46 µM in [5]. Moreover, the values for the activity change, negative = inhibition in [2] and in experiment [3] were -4.8% and -8.78%, respectively. In addition, the activity, negative = inhibition in experiment [4] is -3.02%. In addition, the Potency entry in experiment [6] and in experiment [7] was “inactive” in each case. Also, in [8], the result was inactive.

Turning to `O=S(=O)(c1ccccc1)N1CCC2(CCCN(c3ccccc3)C2)CC1`, the Potency is greater than 11.4 µM in [1]; greater than 46 µM in experiment [5]; 1.26 µM (active) in experiment [9]; 3.98 µM (active) in experiment [10]; 1.58 µM (active) in experiment [12]. The values for the activity change, negative = inhibition in experiment [2] and in experiment [3] were 17.4% and -15.8%, respectively. Besides, the activity, negative = inhibition in [4] is 7.82%. Besides, the Potency result in [6], in experiment [7] and in experiment [11] was “inactive” each time. For the same compound, in experiment [8], the outcome was inactive.

Regarding `Cc1noc(C)c1C(=O)N1CCC2(CCCN(c3ncccn3)C2)CC1`, the Potency in experiment [1] was greater than 11.4 µM; in experiment [5] it was greater than 46 µM. For the same compound, the activity change, negative = inhibition in experiment [2] is -6.23%; in experiment [3] it was 7.66%. Moreover, the activity, negative = inhibition in experiment [4] was -4.43%. Further, the Potency result in experiment [6] and in experiment [7] was “inactive” throughout. For the same compound, in experiment [8], the result was inactive.

Consider `N#Cc1ccc(CN2CC3(CCN(C(=O)c4csnn4)CC3)C2)cc1`, for which the Potency in experiment [1] is greater than 11.4 µM; in [5] it was greater than 46 µM. In addition, the activity change, negative = inhibition in experiment [2] was -0.499%; in experiment [3], -22.3%. Also, the activity, negative = inhibition in [4] was 5.17%. The Potency result in experiment [6] and in [7] was “inactive” in each case. Besides, the result in experiment [8] was inactive.

As for `O=C(Nc1cccc(F)c1)N1CCCC2(CCN(C(=O)c3csnn3)CC2)C1`, the Potency is greater than 11.4 µM in experiment [1] and greater than 46 µM in experiment [5]. In addition, the activity change, negative = inhibition in [2] is -12.3%; in experiment [3], -19.5%. The activity, negative = inhibition in experiment [4] was -9.38%. Moreover, the Potency entry in experiment [6] and in experiment [7] was “inactive” throughout. Further, the result in experiment [8] was inactive.

For the compound `COc1ccc(C(=O)N2CCC[C@@]3(CCN(C(=O)Nc4cccc(F)c4)C3)C2)cc1`, the Potency in [1] was greater than 11.4 µM; in experiment [5] it was greater than 46 µM. Further, the figures for the activity change, negative = inhibition in experiment [2] and in experiment [3] were -10.8% and 2.1%, respectively. Also, the activity, negative = inhibition in experiment [4] is -4.78%. The Potency entry in experiment [6] and in experiment [7] was “inactive” each time. Moreover, the outcome in experiment [8] was inactive.

As to `COc1ccc(C(=O)N2CCC3(CCCN(C(=O)NC(C)C)C3)CC2)cc1`, the Potency in [1] is greater than 11.4 µM; in experiment [5], greater than 46 µM. The activity change, negative = inhibition is -3.27% in [2] and 2.69% in [3]. In addition, the activity, negative = inhibition in experiment [4] is 0.47%. Besides, the Potency result in experiment [6] and in [7] was “inactive” each time. The result in experiment [8] was inactive.

Consider `O=C(c1ccncc1)N1CCC2(CCCN(c3ccc(-c4ccccc4)cc3)C2)CC1`, for which the Potency in [1] is greater than 11.4 µM; in experiment [5], greater than 46 µM. Moreover, the results for the activity change, negative = inhibition in experiment [2] and in experiment [3] were -6.85% and 14.6%, respectively. Further, the activity, negative = inhibition in experiment [4] is -6.26%. In addition, the Potency result in [6] and in experiment [7] was “inactive” throughout. The result in experiment [8] was inactive.
